An excerpt weighted towards active compounds, which were near 1.1% of everything screened.
SRC3 inh: SRC3 coactivator transcriptional activity inhibitors, primary screen, cell-based, luminescence; inhibition, % at 3.6 µM; HEK293 GAL4-SRC3 luciferase reporter; Nuclear receptor coactivator 3 (Homo sapiens), Q9Y6Q9; 0.17% of 360,000 active;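 active = inhibition above a per-campaign cutoff, the mean of all compounds plus 3 SD, cut at about 60% in these data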;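 also: higher means less SRC3-driven luciferase light from the GAL4 reporter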
COUP-TFII inh: NR2F2 transcriptional activity inhibitors, primary screen, cell-based, luciferase reporter, HEK293T, luminescence. COUP transcription factor 2 (Homo sapiens), P24468. HEK293T NGFI-A luciferase reporter. inhibition, % at 8.6 µM. 0.7% of 370,000 active. AID 686940, 2013;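 active = inhibition above a per-plate cutoff, mean inhibition of test wells between control levels plus 3 SD, cut at about 38% in these data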;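 also: cells cotransfected with COUP-TFII expression vector driving the NGFI-A reporter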
LRH-1 inv ag: LRH-1 (NR5A2) inverse agonists, primary screen, cell-based, luminescence, HEK293T, StAR-luciferase reporter | 0.13% of 360,000 active | inhibition, % at 3.6 µM | Nuclear receptor subfamily 5 group A member 2 (Homo sapiens), O00482 | LRH-1 transfected, 24 h;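 active = inhibition above the mean inhibition of all tested compounds plus 3 SD, cut at about 73% in these data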
SRC2 inh: inhibition of GAL4-SRC2 driven luciferase reporter, primary screen, SRC2 inhibitor project, cell-based, luminescence | Nuclear receptor coactivator 2 (Homo sapiens), Q15596 | HEK293 GAL4-SRC2 luciferase reporter | inhibition, % at 9 µM | 0.17% of 370,000 active | AID 651957, 2012;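 active = inhibition above the mean inhibition of all tested compounds plus 3 SD, set per campaign, cut at about 52% in these data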
GalR3 antagonist: GalR3 antagonists in HEK293 cells, primary screen, cell-based, fluorescence readout; Galanin receptor type 3 (Homo sapiens), O60755; HEK293 GalR3-CNG cAMP membrane potential fluorescence; galR3 body fused to GalR1 C-terminus; 0.44% of 360,000 active; inhibition, % at 3 µM;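 active = inhibition above the screen-wide average plus 3 SD, cut at about 13% in these data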;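 also: forskolin and galanin both at EC90 stimulate the cells; cAMP rise reported by CNG channel membrane potential dye signal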
SRC1 inh: SRC1 coactivator transcriptional activity inhibitors, primary screen, cell-based, luminescence; Nuclear receptor coactivator 1 (Homo sapiens), Q15788; HEK293 GAL4-SRC1 luciferase reporter; inhibition, % at 3.6 µM; 0.12% of 360,000 active; AID 588354, 2011;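 active = inhibition above the campaign mean plus 3 SD, with each screening campaign given its own cutoff, cut at about 60% in these data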
GalR3 antag conf: GalR3 antagonist hit confirmation, cell-based, fluorescence, triplicate; shares compounds with GalR3 antagonist; AID 652245, 2013; HEK293 GalR3 CNG cAMP biosensor, membrane potential fluorescence; galR3 fused to GalR1 carboxy tail; challenged with forskolin and galanin at EC90; 59% of 1,600 active; inhibition, % at 3 µM;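 active = inhibition above the primary screen's cutoff, the mean inhibition of all screened compounds plus 3 SD, cut at about 13% in these data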
HEK-CNG parental: nonspecific cAMP agonists in parental HEK-CNG cells, counter-screen for GalR3 antagonist project, cell-based, fluorescence, high throughput. HEK293-CNG parental cells, cAMP membrane potential fluorescence; normalised: DMSO wells 0%, forskolin wells 100%. shares compounds with GalR3 antagonist. AID 652268, 2013. 10% of 1,600 active. activation, % at 3 µM; in the data active = activation above about 1.3%
Large screens that a line does not name were inactive (follow-up assays come after a bar, where shown).

CCCCCC(=O)NC1CCCCN(Cc2ccc(C)cc2)C1=O (stereo not drawn)	none (no result: SRC3 inh, LRH-1 inv ag, GalR3 antagonist, SRC1 inh)
COc1cc(CCC(=O)OCC(=O)Nc2ccc(C(N)=O)cc2)cc(OC)c1OC	none (no result: GalR3 antagonist) | GalR3 antag conf inactive | HEK-CNG parental inactive
O=C(NC(=S)NC(=O)c1ccccc1F)c1ccccc1F	GalR3 antagonist 17.7 | GalR3 antag conf inactive | HEK-CNG parental inactive
CCc1onc(C)c1C(=O)Nc1ccc2c(c1)OCO2	none (no result: GalR3 antagonist) | GalR3 antag conf inactive | HEK-CNG parental inactive
COc1ccc(C(=O)N/N=C(\C)c2ccccn2)cc1OC	none
COn1c(SCc2ccc(Cl)cc2)nc2ccccc2c1=O	none
COc1ccc(Cl)cc1CN1CCOCC1	GalR3 antagonist 13 | GalR3 antag conf inactive | HEK-CNG parental inactive
CCCCCCNC(=O)CC(NS(=O)(=O)c1ccc(OC)cc1)C(C)C (stereo not drawn)	GalR3 antagonist 21.2 | GalR3 antag conf inactive | HEK-CNG parental inactive
COc1cc(Cn2c(-c3ccc(O)c(OC)c3)nc3ccccc32)ccc1O	GalR3 antagonist 23.2 | GalR3 antag conf 17.4 | HEK-CNG parental inactive
CC1(Cc2ccc(Cl)cc2)C(=O)Nc2ccc(-c3cccnc3)cc21 (stereo not drawn)	none
CC1(C)CC(=O)C2=C(C1)N=C1c3ccccc3C(=O)C1C2c1ccc(Cl)cc1 (stereo not drawn)	none
Cc1nc(-c2ccc(C(=O)Nc3cccc(Br)c3)cc2)cs1	GalR3 antagonist 98.0 | GalR3 antag conf 101.9 | HEK-CNG parental inactive
COc1ccc(N2CCN(C(=O)CCCCCn3c(=S)[nH]c4cc5c(cc4c3=O)OCO5)CC2)cc1	none (no result: COUP-TFII inh, SRC2 inh, GalR3 antagonist)
CC(C)=CCc1c2c(c3occ(-c4ccc(O)cc4)c(=O)c3c1O)C=CC(C)(C)O2	GalR3 antagonist 20.3 | GalR3 antag conf 24.3 | HEK-CNG parental inactive
CCNc1nc(CN2CCCCC2)nc2scc(-c3ccccc3)c12	GalR3 antagonist 18.9 | GalR3 antag conf 22.2 | HEK-CNG parental 5.7
CCCC[C@@H]1C(=O)N2N=C(c3ccccc3)c3ccccc3[C@H]2N2N=C(c3ccccc3)c3ccccc3[C@@H]12	none (no result: SRC3 inh, LRH-1 inv ag, GalR3 antagonist, SRC1 inh)
OCCN1CCN(CC(O)COc2ccc(C34CC5CC(CC(C5)C3)C4)cc2)CC1 (stereo not drawn)	none
O=C(O)COn1c(-c2ccc(Cl)cc2)nc2ccc(Cl)cc21	GalR3 antagonist 30.2 | GalR3 antag conf 13.8 | HEK-CNG parental inactive
O=C(NCCO)c1cc2ccccc2cc1O	none
CCOc1ncccc1C(=O)OCC(=O)c1ccccc1Br	GalR3 antagonist 15.6 | GalR3 antag conf inactive | HEK-CNG parental inactive
COCCNC(=O)C1(C)CCCN(CCOc2ccc(Cl)cc2)C1 (stereo not drawn)	none
Cc1ccc2nc(N(CCN(C)C)C(=O)C3CCN(S(=O)(=O)c4cccs4)CC3)sc2c1	none
COc1ccc(-c2csc(NC(C)=O)n2)cc1OC	none
CC(C)c1ccc(NC(=O)C2CCCN(S(=O)(=O)c3ccc4c(c3)C(C)(C)C(=O)N4C)C2)cc1 (stereo not drawn)	none
Cc1ccc(OCC(=O)Nc2cc(S(=O)(=O)N3CCCCC3)ccc2C)c([N+](=O)[O-])n1	GalR3 antagonist 13 | GalR3 antag conf inactive | HEK-CNG parental inactive
O=C(Cc1ccc(Nc2nc3ccc(Br)cc3[nH]2)cc1)NCCc1cccs1	GalR3 antagonist 15.3 | GalR3 antag conf 27.0 | HEK-CNG parental inactive
NNC(=O)c1cc2c(N3CCC(Cc4ccccc4)CC3)ncnc2s1	GalR3 antagonist 28.9 | GalR3 antag conf 21.1 | HEK-CNG parental inactive
O=C(Nc1ccc2c(c1)OCCO2)C(c1cc2ccccc2o1)N1CCN(c2ccc(C(F)(F)F)cn2)CC1 (stereo not drawn)	none
C/C(=N\NC(=S)Nc1cccc(C)c1)c1ccccc1	none
O=C(Nc1ccccc1)c1ccc(CN2CCc3ccccc3C2)cc1	GalR3 antagonist 92.0 | GalR3 antag conf 102.3 | HEK-CNG parental inactive
Nc1ccn(C[C@@H](CO)OCP(=O)(O)O)c(=O)n1	none (no result: SRC3 inh, LRH-1 inv ag, GalR3 antagonist, SRC1 inh)
COc1ccc(N2CCN(CCCNC(=O)CCOC(C)(C)C)CC2)cc1	none (no result: SRC3 inh, LRH-1 inv ag, GalR3 antagonist, SRC1 inh)
O=C(Nc1cccc(S(=O)(=O)N2CCCCC2)c1)c1ccccc1NS(=O)(=O)c1ccc(F)cc1	none
Cc1cccc(NC2=C(Cl)C(=O)OC2OC(C)C)c1 (stereo not drawn)	GalR3 antagonist 14 | GalR3 antag conf inactive | HEK-CNG parental inactive
C=CCn1c(SC2CCOC2=O)nc2sc(C)c(C)c2c1=O (stereo not drawn)	GalR3 antagonist 35 | GalR3 antag conf 36 | HEK-CNG parental inactive
CCOc1ccc(/C=C2/SC(=S)N(CCC(=O)Nc3ccc(C(=O)O)cc3)C2=O)cc1	none
O=c1[nH]c2cccnc2c2ccsc12	GalR3 antagonist 22.8 | GalR3 antag conf 16.7 | HEK-CNG parental inactive
[O-][n+]1c2cc(C(F)(F)F)ccc2c2n1CCN=C2c1ccc(Cl)cc1	none (no result: GalR3 antagonist) | GalR3 antag conf inactive | HEK-CNG parental inactive
CCNC(=O)NC(=O)C(C)Oc1ccc(C(=O)OC)cc1 (stereo not drawn)	GalR3 antagonist 19.8 | GalR3 antag conf inactive | HEK-CNG parental inactive
COC(=O)[C@@H]1C[C@@]2(c3ccccc3)c3ccccc3N(S(=O)(=O)c3ccccc3)[C@H]2N1C(=O)CNC1CCCCC1	none (no result: SRC3 inh, LRH-1 inv ag, GalR3 antagonist, SRC1 inh)

From PubChem
